High-throughput results: PubChem BioAssay, National Center for Advancing Translational Sciences (NCATS)
Most compounds without a hit are left out; they make up all but 2.4% or so of the library.
Pol beta inh = inhibitors of human DNA polymerase beta; Pol beta primer extension/strand displacement, fluorescence kinetic; Potency, µM (titrated, usually from 114 µM), inactives show at the highest dose activity change, negative = inhibition, actives largely listed as inhibitors; 1.3% of 340,000 active; P06746; further: on the % scale 0 is the no-effect control and ±100 the full control effect
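Kinetic readout of DNA synthesis with strand displacement by Pol beta. Compound and 10 nM enzyme sit 15 min at room temperature; 50 nM substrate starts the reaction, read immediately and at 10 min.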
FEN1 inh = human FEN1 inhibition; Recombinant FEN1 flap cleavage, fluorescence, 15 min; Potency, µM (titrated, usually from 114 µM), without a hit: top-dose activity change, negative = inhibition, usual class: inhibitors; 0.35% of 390,000 active; AID 588795; further: on the % scale 0 is the no-effect control and ±100 the full control effect; nearly all actives have a fitted effect of over 65% in size
Target sequence (P39748 whole entry, looked up): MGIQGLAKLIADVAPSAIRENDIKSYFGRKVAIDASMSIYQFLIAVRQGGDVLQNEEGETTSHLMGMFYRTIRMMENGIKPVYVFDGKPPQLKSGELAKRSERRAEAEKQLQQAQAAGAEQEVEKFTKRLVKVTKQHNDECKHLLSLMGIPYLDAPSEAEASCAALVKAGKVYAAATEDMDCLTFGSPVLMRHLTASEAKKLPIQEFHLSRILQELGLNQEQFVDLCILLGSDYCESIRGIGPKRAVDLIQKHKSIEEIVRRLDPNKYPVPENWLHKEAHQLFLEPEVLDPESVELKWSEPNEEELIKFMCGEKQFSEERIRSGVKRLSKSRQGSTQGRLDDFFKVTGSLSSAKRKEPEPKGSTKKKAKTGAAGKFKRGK
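Read-out was taken twice, immediately and after 15 min, following addition of 50 nM substrate to 10 nM FEN1 that had sat with test compound for 15 min at room temperature. Curves came from a four-parameter Hill model.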
Pol iota inh = DNA polymerase iota (human) inhibition; 1% of 390,000 active; Potency, µM (doses to about 115 µM), for inactives: at the highest dose activity, negative = inhibition, most hits filed as inhibitors; AID 588590; Pol iota fluorescent replication assay, 10 min
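Pol iota at 10 nM preincubated 15 min with compounds at room temperature; reaction started with fluorescent substrate, 50 nM final. Fluorescence read kinetically at 0 and 10 min; buffer-only wells as negative control.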
PGK inhibitor = T. brucei PGK inhibition. P07378. PGK/GAPDH coupled, Kinase-Glo luminescence, 60 min. Potency, µM (titrated, usually from 57.5 µM), inactives show at the top dose activity change, negative = inhibition, hits mostly inhibitors. 0.043% of 380,000 active. AID 602233; further: on the % scale 0 is the no-effect control and ±100 the full control effect; nearly all actives have a fitted effect of over 60% in size
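Recombinant glycosomal PGK reaction used 1,3-bisphosphoglycerate generated in-well by GAPDH (100nM final) in 100mM TEA pH 7.6, 5mM MgCl2, 0.01% Tween-20. After 60 minutes at room temperature, ATP was read by Kinase-Glo Plus luminescence end-point.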
POLK inh = DNA polymerase kappa (human) inhibition; Q9UBT6; purified Pol kappa, fluorescent DNA synthesis assay, 10 min; Potency, µM (doses to about 107 µM), for the others: at the top dose activity, negative = inhibition, hits mostly inhibitors; 0.53% of 400,000 active; further: on the % scale 0 is the no-effect control and ±100 the full control effect
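Activity was followed as the change in fluorescence between reads at 0 and 10 min after starting the reaction with 50 nM substrate. Beforehand, 10 nM polymerase had been preincubated with compound for 15 min at room temperature.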
POLH inh = DNA polymerase eta (human) inhibition. Q9Y253. recombinant Pol eta, fluorescent DNA replication assay. Potency, µM (top dose mostly 114 µM), without a hit: top-dose activity change, negative = inhibition, most hits filed as inhibitors. 1.2% of 390,000 active; further: on the % scale 0 is the no-effect control and ±100 the full control effect
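Fluorescent replication assay: 50 nM final substrate added after a 15 min room-temperature compound preincubation with 10 nM enzyme. Signal taken at 0 min and again at 10 min.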
Numbers without * were called inactive; i = inactive; ? = inconclusive; · = no result shown; ! = not active in a repeat; [ ] = dose if it differs, or a comment. The call rests on the fitted dose curve; in most records, active means well fitted curve in the direction sought with a large enough effect; inconclusive means small, poorly fitted or top-dose-only effect, or another doubt; inactive means no such curve, though single readings can be large; an effect the other way counts as inactive or inconclusive. Potency means the concentration at half of the fitted maximal effect.

SMILES	Pol beta inh	FEN1 inh	Pol iota inh	PGK inhibitor	POLK inh	POLH inh
COc1ccc(C(=O)CSc2nnc(-c3cc(C)on3)o2)cc1	11.2µM*	-10.5%	-25.1%	·	-28.6%	-9.6%
O=C(/C=C/c1ccc(-c2ccccc2)cc1)NCc1cccnc1	50.1µM*	17.8%	?	5.9%	-2.2%	-34.8%
COC(=O)c1ccn(CC(=O)NC2CCCCC2)n1	39.8µM*	-0.2%	-20.0%	-14.8%	-20.8%	?
COc1ccc(S(=O)(=O)NCCSCc2ccco2)cc1OC	39.8µM*	-15.5%	44.7µM*	0.6%	-26.9%	?
CC(=O)Nc1ccccc1O	5.5%	1.6%	17.5%	-9.8%	-7.9%	-16.9%
N#Cc1ccc2c(c1)C[C@]1(CCCCN3C(=O)c4ccccc4C3=O)Oc3cc(-c4ccccc4)oc(=O)c3[C@H]2O1	-28.4%[22.9 µM]	·	·	·	·	·
NC(=O)C1CCN(CC(=O)Nc2nccs2)CC1	-3.4%	2.2%	89.1µM*	9.8%	-10.1%	-8.9%
Cc1occc1-c1nnc(SCC(=O)NC(C)(C)C)n1CC(C)C	10.2%	-6.3%	27.4%	-5.8%	-3.4%	-13.2%
COc1ccc(C(=O)N[C@H](C(=O)Nc2sccc2C(N)=O)C(C)C)cc1	-17.8%	2.5%	31.0%	0.9%	-13.1%	12.2%
CC(C)Oc1cccc(C(=O)Nc2ccc(-c3nc4cc(Cl)cc(Cl)c4o3)cc2)c1	15.7%	-13.3%	-3.4%	i	-9.0%	-14.8%
Cc1ccc(CSCC(=O)N/N=C/c2ccc(OCC(=O)Nc3ccc(C)cc3)cc2)cc1	10µM*	-18.5%	?	?	-27.2%	?
Cc1ccc(S(=O)(=O)N2CCN(c3nc(-c4cnccn4)nc4ccccc34)CC2)cc1	·	14.5%	6.2%	·	0.3%	·
NC(=S)NN=C1c2cc(Cl)ccc2-c2c1cc(Cl)cc2[N+](=O)[O-]	·	0.5%	19.3%	-8.3%	1.3%	2.2%
CC1CC=CC2C1C(=O)N(Cc1ccccc1)C2c1ccc(-c2ccoc2)cc1F (configuration not stated)	·	1.8%	-10.3%	·	-3.9%	·
Cc1ccc(-c2cn(CCN)c(-c3ccncc3)n2)cc1	·	-14.9%	31.6µM*	1.0%	-17.3%	-1.1%
CC(=O)c1cccc(NC(=O)CSc2ccc(-c3ccc4c(c3)OCO4)nn2)c1	-1.7%	1.0%	-0.8%	9.2%	-2.0%	3.4%
CSCC(=O)N1CCC(n2nccc2NC(=O)c2ccc3c(c2)OCO3)CC1	10.9%	-10.6%	?	-1.3%	79.4µM*	-18.6%
O=C(Cc1cccs1)Nc1nnc(Cc2ccc(F)cc2)s1	39.8µM*	·	·	·	·	·
COc1ccc(Nc2nc3[nH]c(=O)cc(O)c3s2)cc1	44.7µM*	4.1%	83.9%	0.4%	6.1%	-18.7%
COc1ccc(C)cc1NC(=O)c1cc2c(=O)n(Cc3cccnc3)ccc2nc1C	?	-7.4%	5.4%	i	14.8%	-6.3%
O=C(Cn1c(SCC(=O)N2CCc3ccccc3C2)nc2ccccc21)NC1CCCC1	89.1µM*	-12.2%	17.9%	-9.1%	-6.8%	-8.4%
COc1ccccc1NS(=O)(=O)c1ccc(C(=O)OCC(=O)NCc2ccco2)cc1	15.8µM*	-4.0%	?	-3.4%	-33.9%	?
Cc1ccc(-c2csc(NC(=O)c3ccc([N+](=O)[O-])o3)n2)cc1	1.0%	-15.5%	-6.6%	0.1%	0.5%	79.4µM*
Cc1ccc(S(=O)(=O)N2Cc3ccccc3CC2C(=O)Nc2ccc3c(c2)OCO3)cc1 (configuration not stated)	22.4µM*	-4.5%	?	-8.5%	50.1µM*	10µM*
COC(=O)c1c2c(nc3ccccc13)CCC2	?	-7.0%	-0.2%	i	6.5%	-12.4%
SMILES	Pol beta inh	FEN1 inh	Pol iota inh	PGK inhibitor	POLK inh	POLH inh
COc1ccc(OC)c(NC(=O)C(=O)/C=C(\O)c2cc(OC)ccc2OC)c1	6.6%	39.8µM*	16.9%	i	-14.3%	-9.1%
COc1ccc(NC(=O)CSc2nc(-c3ccco3)nc3cc(=O)[nH]n23)cc1	25.1µM*	-2.5%	79.4µM*	-11.2%	?	?
CCCn1c(SCC(=O)N2CCc3ccccc3C2)nc(O)cc1=O	·	7.6%	10µM*	-1.4%	?	6.0%
Cc1ccc(C(=O)COc2ccc3c(C)cc(=O)oc3c2)cc1	7.7%	-12.6%	5.8%	6.7%	0.4%	-14.9%
O=C(N/N=C/c1ccc([N+](=O)[O-])o1)c1ccc2c(c1)OCO2	39.8µM*	-8.8%	?	-9.3%	-21.3%	-6.7%
CC(C)[C@H](NC(=O)C1CCC(CNC(=O)[C@@H]2CCCN2C(=O)OC(C)(C)C)CC1)C(=O)O (some centres not stated)	-1.2%	3.8%	-4.2%	-11.0%	4.1%	-23.2%
N#Cc1nc(-c2ccccc2)cc(-c2ccccc2)n1	·	12.6%	-9.7%	·	-9.3%	·
O=C(O)/C(=N/NC(=O)c1ccc(Cl)cc1)c1ccccc1	25.1µM*	-4.9%	8.1%	-5.3%	1.0%	-14.2%
CN(C)c1ccc(C(=O)OCC(=O)Nc2ccc(S(N)(=O)=O)cc2)cc1	?	?	?	-26.8%	50.1µM*	?
CCc1ccc(OCc2ccc(C(=O)O)o2)cc1	25.9%	3.8%	18.6%	3.9%	-27.5%	-13.7%
COc1ccc2nc(NC(=O)c3nc(SCc4ccccc4F)ncc3Cl)sc2c1	0.6%	16.0%	8.4%	7.0%	?	-15.4%
Cc1ccc(-c2cc(C(=O)N/N=C/c3ccc(Cl)cc3)n[nH]2)o1	25.1µM*	-18.9%	?	-10.0%	-4.2%	?
COc1cc(/C=C/C(=O)c2c(O)ccc3c(C)cc(=O)oc23)ccc1O	21.4%	-3.3%	12.6µM*	-11.3%	-6.4%	?
CC(NC(=O)COc1ccc(/C=N/NC(=O)C(=O)Nc2ccccc2Br)cc1)c1ccccc1 (configuration not stated)	31.6µM*	4.6%	?	-8.1%	9.0%	?
CCC(C)NC(=O)c1cc2cc3ccc(OC)cc3nc2s1 (configuration not stated)	50.1µM*	-21.6%	-15.1%	-3.0%	?	?
COCCn1c(C)cc(C(=O)CSc2cc(C)c3ccc(OC)cc3n2)c1C	-11.6%[57.1 µM]	3.3%	-0.8%	i	-7.0%	-18.0%
Cc1ccc(Cl)cc1NC(=O)Cn1ncc2c(C)n(Cc3ccccc3F)c(C)c2c1=O	12.6µM*	-11.6%	?	i	-31.9%	?
CCOc1ccc(CCNC(=O)Cn2c(=O)c3cccn3c3cccnc32)cc1	100µM*	14.2%	11.2%	7.6%	-14.8%	-20.5%
CC1=C(c2ccc(C)c(C)c2)S(=O)(=O)N=C1N1CCC(C(=O)NCCc2ccc(Cl)cc2)CC1	?	2.0%	?	i	-1.0%	-5.7%
Cc1ccc(-c2nnc(SCC(=O)c3ccc(Cl)cc3)n2-c2ccccc2)cc1	24.3%	-5.5%	-14.9%	7.1%	-0.4%[60.1 µM]	-12.3%
O=C(Nc1ccc(-c2cn3ccccc3n2)cc1)c1cccs1	10µM*	-23.7%	?	i	?	?
